# Test results: PubChem BioAssay (NCI)
# Compounds without any hit were thinned out: in the full panel of roughly 79,000, 15% have a hit. Values without a mark were called inactive. Activity calls are given as the source filed them. No stated cut-off is given here; in the data, active means growth inhibition above about 70%; inactive means the rest.
# Experiments:
# [1] = NCI Yeast Anticancer Drug Screen. Data for the rad52 strain (AID 147);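 further: 0% = growth of vehicle-treated control cultures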; conditions: S. cerevisiae rad52 mutant growth inhibition, active compounds read high
# Outline: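 Inhibition of yeast growth, referenced to vehicle controls, was the measured output for a strain with defective DNA damage repair.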
# [2] = NCI Yeast Anticancer Drug Screen. Data for the wt1 strain (AID 149);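 further: 0% = growth of vehicle-treated wt1 cultures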; conditions: S. cerevisiae wt1 strain (SPY 50644) growth inhibition, active compounds read high
# Outline: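 Readout: yeast growth inhibition, normalised to vehicle controls, in the wt1 strain exposed to test compounds.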
# [3] = NCI Yeast Anticancer Drug Screen. Data for the mgt1 strain (AID 153); conditions: S. cerevisiae mgt1 mutant growth inhibition, active compounds read high
# Outline: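 In the mgt1 strain, test compounds were added and growth inhibition was determined relative to vehicle-treated controls.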
# [4] = NCI Yeast Anticancer Drug Screen. Data for the rad50 strain (AID 155);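 further: 0% = growth of vehicle-only cultures of the same strain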; conditions: S. cerevisiae rad50 strain growth inhibition, active compounds read high
# Outline: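 Compounds were tested on a yeast strain with an engineered DNA damage repair alteration; the reported value is growth inhibition normalised to vehicle treatment.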
# [5] = NCI Yeast Anticancer Drug Screen. Data for the mec2-1 strain (AID 157); conditions: S. cerevisiae mec2-1 strain, active compounds read high
# Outline: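 Each compound was tested on mec2-1 yeast, a strain altered in DNA damage repair or cell cycle control. Growth inhibition is reported relative to vehicle.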
# [6] = NCI Yeast Anticancer Drug Screen. Data for the rad14 strain (AID 159);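 further: 0% = growth of vehicle-treated control cultures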; conditions: S. cerevisiae rad14 strain growth inhibition, active compounds read high
# Outline: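 Compound-treated yeast with a defined DNA-repair lesion; growth inhibition normalised to vehicle-treated cultures.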
# [7] = NCI Yeast Anticancer Drug Screen. Data for the sgs1 mgt1 strain (AID 161);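 further: 0% = growth of cultures given vehicle only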; conditions: S. cerevisiae sgs1 mgt1 strain, active compounds read high
# Outline: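 Test agents were incubated with a DNA-repair-mutant yeast strain. Growth was then read and compared against vehicle-treated controls.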
# [8] = NCI Yeast Anticancer Drug Screen. Data for the CLN2oe strain (AID 163);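 further: 0% = growth of vehicle-only control cultures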; conditions: S. cerevisiae CLN2oe strain, active compounds read high
# Outline: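 First, the altered yeast strain was treated with each compound; second, its growth was measured; finally, inhibition was derived by comparison with vehicle controls.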
# [9] = NCI Yeast Anticancer Drug Screen. Data for the cln2 rad14 strain (AID 165);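 further: 0% = growth equal to vehicle treated cultures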; conditions: S. cerevisiae cln2 rad14 strain, active compounds read high
# Outline: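 Test compounds were added to cln2 rad14 yeast cultures; inhibition of growth was then determined by comparison with vehicle treatment.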
# [10] = NCI Yeast Anticancer Drug Screen. Data for the bub3 strain (AID 167); conditions: S. cerevisiae bub3 mutant strain, active compounds read high
# Outline: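 Growth of a checkpoint-deficient yeast mutant is measured after compound exposure. Values represent inhibition relative to vehicle.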
# [11] = NCI Yeast Anticancer Drug Screen. Data for the wt2 strain (AID 169);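 further: 0% = growth of vehicle-treated yeast cultures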; conditions: S. cerevisiae wt2 strain growth inhibition, active compounds read high
# Outline: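 The panel's yeast strains carry defined changes in DNA repair or cell cycle genes. Each strain is grown with compound, and growth loss is scored relative to vehicle.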
# [12] = NCI Yeast Anticancer Drug Screen. Data for the mlh1 strain (AID 171);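 further: 0% = growth of vehicle-treated control cultures of the same strain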; conditions: S. cerevisiae mlh1 strain growth inhibition, active compounds read high
# Outline: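 Inhibition values reflect reduced yeast growth in the presence of compound, referenced to vehicle controls, using a strain chosen for its alteration in DNA repair or cell cycle control.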
# [13] = NCI Yeast Anticancer Drug Screen. Data for the sgs1 strain (AID 173);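 further: 0% = growth of vehicle-only control cultures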; conditions: S. cerevisiae sgs1 mutant, active compounds read high
# Outline: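 Vehicle-treated cultures served as reference for growth inhibition of a yeast strain altered in DNA damage repair or cell cycle control after compound exposure.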
# [14] = NCI Yeast Anticancer Drug Screen. Data for the mlh1 rad18 strain (AID 175); conditions: S. cerevisiae mlh1 rad18 strain growth inhibition, active compounds read high
# Outline: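 Inhibition values reflect reduced growth of mutant yeast versus vehicle-treated controls following compound exposure; the mutations affect DNA damage repair.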
# [15] = NCI Yeast Anticancer Drug Screen. Data for the rad50EPP+ strain (AID 151);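 further: 0% = growth of vehicle-treated control cultures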; conditions: S. cerevisiae rad50 mutant strain, active compounds read high
# Outline: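 Genetically defined yeast (rad50EPP+, DNA damage repair alteration) is grown with compound, and inhibition of growth is expressed relative to vehicle-treated controls.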
# [16] = NCI Yeast Anticancer Drug Screen. Data for the rad18 strain (AID 177); conditions: S. cerevisiae rad18 mutant growth inhibition, active compounds read high
# Outline: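 Steps: expose repair-mutant yeast to compound; measure growth; express as inhibition relative to vehicle control.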
# [17] = at 5.0 µM (retest, dose inferred, filed as 0.5)
# [18] = at 50.0 µM (retest, dose inferred, filed as 5.0)
compound,measurement,setting,value
C[C@H](CCC1=NC(C)(C)CO1)C1CCC2[C@@H]3C(O)C[C@@H]4CC(O)CC[C@]4(C)C3CC[C@@]21C (stereo partly drawn),growth inhibition,[1]; at 1.2 µM,-3%
same,growth inhibition,[1]; at 3.7 µM,-5%
same,growth inhibition,[1]; at 11.0 µM,-9%
same,growth inhibition,[1]; at 33.0 µM,70% (active)
same,growth inhibition,[1]; at 100.0 µM,99% (active)
same,growth inhibition,[2]; at 1.2 µM,-3%
same,growth inhibition,[2]; at 3.7 µM,-5%
same,growth inhibition,[2]; at 11.0 µM,-11%
same,growth inhibition,[2]; at 33.0 µM,37%
same,growth inhibition,[2]; at 100.0 µM,99% (active)
same,growth inhibition,[3]; at 1.2 µM,-7%
same,growth inhibition,[3]; at 3.7 µM,-8%
same,growth inhibition,[3]; at 11.0 µM,-9%
same,growth inhibition,[3]; at 33.0 µM,71% (active)
same,growth inhibition,[3]; at 100.0 µM,100% (active)
same,growth inhibition,[4]; at 1.2 µM,-3%
same,growth inhibition,[4]; at 3.7 µM,-4%
same,growth inhibition,[4]; [17],1%
same,growth inhibition,[4]; at 11.0 µM,-8%
same,growth inhibition,[4]; at 33.0 µM,76% (active)
same,growth inhibition,[4]; [18],95% (active)
same,growth inhibition,[4]; at 50.0 µM,99.4% (active)
same,growth inhibition,[4]; at 100.0 µM,99% (active)
same,growth inhibition,[5]; at 1.2 µM,-5%
same,growth inhibition,[5]; at 3.7 µM,-3%
same,growth inhibition,[5]; [17],-2%
same,growth inhibition,[5]; at 11.0 µM,-6%
same,growth inhibition,[5]; at 33.0 µM,84% (active)
same,growth inhibition,[5]; [18],98% (active)
same,growth inhibition,[5]; at 50.0 µM,99.8% (active)
same,growth inhibition,[5]; at 100.0 µM,100% (active)
same,growth inhibition,[6]; at 1.2 µM,-4%
same,growth inhibition,[6]; at 3.7 µM,-4%
same,growth inhibition,[6]; at 11.0 µM,1%
same,growth inhibition,[6]; at 33.0 µM,99% (active)
same,growth inhibition,[6]; at 100.0 µM,100% (active)
same,growth inhibition,[7]; [17],3%
same,growth inhibition,[7]; [18],98% (active)
same,growth inhibition,[7]; at 50.0 µM,99.7% (active)
same,growth inhibition,[8]; at 1.2 µM,-6%
same,growth inhibition,[8]; at 3.7 µM,-12%
same,growth inhibition,[8]; at 11.0 µM,-11%
same,growth inhibition,[8]; at 33.0 µM,62%
same,growth inhibition,[8]; at 100.0 µM,99% (active)
same,growth inhibition,[9]; [17],1%
same,growth inhibition,[9]; [18],96% (active)
same,growth inhibition,[9]; at 50.0 µM,97.9% (active)
same,growth inhibition,[10]; at 1.2 µM,-3%
same,growth inhibition,[10]; at 3.7 µM,-2%
same,growth inhibition,[10]; [17],0%
same,growth inhibition,[10]; at 11.0 µM,-10%
same,growth inhibition,[10]; at 33.0 µM,79% (active)
same,growth inhibition,[10]; [18],98% (active)
same,growth inhibition,[10]; at 50.0 µM,98.5% (active)
same,growth inhibition,[10]; at 100.0 µM,99% (active)
same,growth inhibition,[11]; at 1.2 µM,-4%
same,growth inhibition,[11]; at 3.7 µM,-7%
same,growth inhibition,[11]; at 11.0 µM,-12%
same,growth inhibition,[11]; at 33.0 µM,95% (active)
same,growth inhibition,[11]; at 100.0 µM,100% (active)
same,growth inhibition,[12]; at 1.2 µM,-3%
same,growth inhibition,[12]; at 3.7 µM,-6%
same,growth inhibition,[12]; at 11.0 µM,-6%
same,growth inhibition,[12]; at 33.0 µM,87% (active)
same,growth inhibition,[12]; at 100.0 µM,100% (active)
same,growth inhibition,[13]; at 1.2 µM,-3%
same,growth inhibition,[13]; at 3.7 µM,-4%
same,growth inhibition,[13]; at 11.0 µM,-6%
same,growth inhibition,[13]; at 33.0 µM,90% (active)
same,growth inhibition,[13]; at 100.0 µM,100% (active)
same,growth inhibition,[14]; [17],-7%
same,growth inhibition,[14]; [18],98% (active)
same,growth inhibition,[14]; at 50.0 µM,99.4% (active)
COC(=O)C(Cc1c[nH]c2ccccc12)N1CN(C)c2ccccc2C1=O (stereo not drawn),growth inhibition,[1]; at 1.2 µM,7%
same,growth inhibition,[1]; at 3.7 µM,2%
same,growth inhibition,[1]; at 11.0 µM,0%
same,growth inhibition,[1]; at 33.0 µM,3%
same,growth inhibition,[1]; at 100.0 µM,99% (active)
same,growth inhibition,[2]; at 1.2 µM,7%
same,growth inhibition,[2]; at 3.7 µM,-3%
same,growth inhibition,[2]; at 11.0 µM,-4%
same,growth inhibition,[2]; at 33.0 µM,-4%
same,growth inhibition,[2]; at 100.0 µM,60%
same,growth inhibition,[15]; at 1.2 µM,9%
same,growth inhibition,[15]; at 3.7 µM,0%
same,growth inhibition,[15]; at 11.0 µM,-3%
same,growth inhibition,[15]; at 33.0 µM,1%
same,growth inhibition,[15]; at 100.0 µM,16%
same,growth inhibition,[3]; at 1.2 µM,49%
same,growth inhibition,[3]; at 3.7 µM,-1%
same,growth inhibition,[3]; at 11.0 µM,-1%
same,growth inhibition,[3]; at 33.0 µM,5%
same,growth inhibition,[3]; at 100.0 µM,99% (active)
same,growth inhibition,[4]; at 1.2 µM,7%
same,growth inhibition,[4]; at 3.7 µM,2%
same,growth inhibition,[4]; [17],11%
same,growth inhibition,[4]; at 11.0 µM,6%
same,growth inhibition,[4]; at 33.0 µM,2%
same,growth inhibition,[4]; [18],37%
same,growth inhibition,[4]; at 50.0 µM,57.9%
same,growth inhibition,[4]; at 100.0 µM,99% (active)
same,growth inhibition,[7]; [17],-2%
same,growth inhibition,[7]; [18],60%
same,growth inhibition,[7]; at 50.0 µM,97.8% (active)
same,growth inhibition,[8]; at 1.2 µM,4%
same,growth inhibition,[8]; at 3.7 µM,1%
same,growth inhibition,[8]; at 11.0 µM,3%
same,growth inhibition,[8]; at 33.0 µM,7%
same,growth inhibition,[8]; at 100.0 µM,99% (active)
same,growth inhibition,[9]; [17],-4%
same,growth inhibition,[9]; [18],54%
same,growth inhibition,[9]; at 50.0 µM,70.5% (active)
same,growth inhibition,[10]; at 1.2 µM,-6%
same,growth inhibition,[10]; at 3.7 µM,-1%
same,growth inhibition,[10]; [17],13%
same,growth inhibition,[10]; at 11.0 µM,11%
same,growth inhibition,[10]; at 33.0 µM,0%
same,growth inhibition,[10]; [18],44%
same,growth inhibition,[10]; at 50.0 µM,40.4%
same,growth inhibition,[10]; at 100.0 µM,99% (active)
same,growth inhibition,[11]; at 1.2 µM,8%
same,growth inhibition,[11]; at 3.7 µM,-2%
same,growth inhibition,[11]; at 11.0 µM,-4%
same,growth inhibition,[11]; at 33.0 µM,0%
same,growth inhibition,[11]; at 100.0 µM,99% (active)
same,growth inhibition,[12]; at 1.2 µM,2%
same,growth inhibition,[12]; at 3.7 µM,0%
same,growth inhibition,[12]; at 11.0 µM,0%
same,growth inhibition,[12]; at 33.0 µM,6%
same,growth inhibition,[12]; at 100.0 µM,99% (active)
same,growth inhibition,[13]; at 1.2 µM,3%
same,growth inhibition,[13]; at 3.7 µM,2%
same,growth inhibition,[13]; at 11.0 µM,1%
same,growth inhibition,[13]; at 33.0 µM,8%
same,growth inhibition,[13]; at 100.0 µM,99% (active)
same,growth inhibition,[14]; [17],-9%
same,growth inhibition,[14]; [18],75% (active)
same,growth inhibition,[14]; at 50.0 µM,95.8% (active)
same,growth inhibition,[16]; at 1.2 µM,-8%
same,growth inhibition,[16]; at 3.7 µM,-3%
same,growth inhibition,[16]; at 11.0 µM,3%
same,growth inhibition,[16]; at 33.0 µM,18%
same,growth inhibition,[16]; at 100.0 µM,99% (active)
